Measurements reported in publication PMC5540273 (PLoS ONE, 2017).
Where two headings read alike, the source gives them in different places.

Experiments:
MLK1 = system: T1, MLK1; settings: concentration: 1 μM, replicates: in singlicate; n = 1
T1 construct: gene MAP3K9

MLK2 = settings: concentration: 1 μM, replicates: in singlicate; n = 1
MLK3 = settings: concentration: 1 μM, replicates: in singlicate; n = 1
MRCKA = settings: n = 1
MRCKB = system: T2, MRCKB; settings: concentration: 1 μM, replicates: in singlicate; n = 1
T2 construct: gene CDC42BPB

MST1R = settings: concentration: 1 μM, replicates: in singlicate; n = 1
MST1 = system: T3, MST1; settings: concentration: 1 μM, replicates: in singlicate; n = 1
T3 construct: gene STK4

MST2 = system: T4, MST2; settings: concentration: 1 μM, replicates: in singlicate; n = 1
T4 construct: gene STK3

MST3 = system: T5, MST3; settings: concentration: 1 μM, replicates: in singlicate; n = 1
T5 construct: gene STK24

MST4 = settings: concentration: 1 μM, replicates: in singlicate; n = 1
[1] = concentration: 1 μM, replicates: in singlicate
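Further: KINOMEscan kinase panel screen.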

Compound	%Inh (MLK1) [%]	%Inh (MLK2) [%]	%Inh (MLK3) [%]	%Inh (MRCKA; [1]) [%]	%Inh (MRCKB) [%]	%Inh (MST1R) [%]	%Inh (MST1) [%]	%Inh (MST2) [%]	%Inh (MST3) [%]	%Inh (MST4) [%]	%Inh (MRCKA; 1 µM) [%]
c1ccc(-c2n[nH]cc2Nc2ccnc3ccccc23)nc1 [GW694077]	11	0	0	18	0	12	0	0	0	0	
Oc1cc(Nc2ccnc3cc(I)ccc23)ccc1F [GW552771]	0	13	0	0	0	28	9	0	2	0	
Cn1cc(-c2ccc3c(c2)CCN3C(=O)Cc2cccc(F)c2)c2c(N)ncnc21 [GSK2603358]	20	11	37	5	0	49	95.8	69	15	8	
O=C(Nc1n[nH]c2nc(-c3ccc(O)cc3)ccc12)C1CC1 [SB-710363]	0	0	0	0	0	0	0	0	0	9	
Nc1n[nH]c2cnc(-c3ccccc3)cc12 [SB-642124]	0	0	0	16	3	37	4	8	0	5	
Cl.Cl.NCC(NC(=O)c1cc(-c2ccccc2)c(-c2ccnc3[nH]ccc23)s1)c1ccccc1 (stereo not shown) [GSK1321561]	0	23	11	73	90.7	42	0	0	0	27	
Fc1ccc(-c2ncn(C3CCNCC3)c2-c2ccnc(Oc3ccc(-c4ccccc4)cc3)n2)cc1 [SB-245391]	52	46	0	26	59	0	27	30	14	31	
CCn1c(-c2nonc2N)nc2c(C#CC(C)(C)O)ncc(OCCCCN)c21.O=C(O)C(F)(F)F.O=C(O)C(F)(F)F [GSK507274]	0	0	0		5	33	3	0	0	2	17
Cc1cccc(NC(=O)Nc2ccc(Oc3ncnc4ccn(C)c34)cc2)c1	2	0	0	0	0	7	14	0	0	0	
CCS(=O)(=O)c1ccc(OC)c(Nc2nccc(-c3c(-c4cccc(NC(=O)c5c(F)cccc5F)c4)nn4ncccc34)n2)c1 [GSK326180]	0	0	0	24	11	0	21	28	0	0	
COC(=O)Nc1nc2cc(Oc3ccc(NC(=O)Nc4cc(C(F)(F)F)ccc4F)cn3)ccc2[nH]1.Cl.Cl [GW681170]	12	0	10	16	0	17	0	0	0	0	
Cl.Cl.NCC(C(=O)Nc1cc(Br)c(-c2ccnc3[nH]ccc23)s1)c1ccccc1 (stereo not shown) [GSK1269851]	0	18	11	0	25	47	0	7	0	11	
C[C@@H](Oc1cc(-n2cnc3cc(-c4ccnc(NCCS(C)(=O)=O)c4)ccc32)sc1C(N)=O)c1ccccc1Cl [GSK907232]	14	20	42	0	8	57	64	0	0	4	
COc1cc(Nc2nccc(N3CCC(NC(=O)c4cc5ccccc5s4)C3)n2)cc(OC)c1OC (stereo not shown) [GSK1379760]	58	46	53	11	0	39	9	0	11	100	
Clc1ccc(-c2nn3ncccc3c2-c2ccnc(Nc3ccc4c(c3)OCCO4)n2)cc1 [GW829116]	0	16	0	34	0	0	0	9	0	0	
Cc1ccc(S(=O)(=O)Nc2ccc(Nc3nccc(Nc4cccc5[nH]ncc45)n3)cc2)cc1 [GSK581271]	0	0	0	7	0	35	46	0	11	0	
COc1ccc(CNC(=O)NC2CCN(c3ccnc(Nc4ccc(F)cc4)n3)CC2)cc1 [GSK1379788]	0	0	0	19	0	35	3	0	0	0	
O=C(Nc1cccc(-c2nn3ccccc3c2-c2ccnc(Nc3cccc(C(F)(F)F)c3)n2)c1)c1c(F)cccc1F [GSK292658]	0	0	0	4	4	0	11	0	0	3	
Cn1cc(-c2ccc3c(c2)CCN3C(=O)Cc2cccc(Cl)c2)c2c(N)ncnc21 [GSK2606590]	70	77	73	0	0	38	97.2	0	17	19	
c1ccc(-c2cnc3nccnn23)cc1 [AH20685]	0	0	0	0	0	38	5	0	0	0	
O=C(Nc1ccccc1F)NC1CCN(c2ccnc(Nc3ccc(F)cc3)n2)CC1 [GSK1379800]	0	0	0	35	0	33	1	2	0	5	
COc1cccc(C2=C(Nc3ccc(Cl)c(C(=O)O)c3)C(=O)NC2=O)c1 [SB-390769]	4	0	0	12	0	100	25	51	0	96.3	
